# Bioassay records deposited in PubChem BioAssay by National Center for Advancing Translational Sciences (NCATS).
# Only some compounds are listed: those with a hit (about 8.2% of all), similar ones and a draw of the others.
# KB-V1 cytotox – kills drug-selected multidrug resistant KB-V1 cells | KB-V1 MDR cells viability, CellTiter-Glo, 72 h | Potency, µM (series often up to 46.1 µM), most hits filed as cytotoxic | 400,000 tested, 3.4% active; also: nearly all actives have a fitted effect of over 60% in size
#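 Readout: CellTiter-Glo luminescence, 10 min after addition. Cells: KB-V1 MDR subline, 72 h at 37 degrees C with compound. Analysis: corrected, normalized data fitted to concentration-effect curves.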
# MCF10A rerep – DNA re-replication induction in MCF 10a cells | MCF 10A DNA re-replication, Hoechst nuclear intensity, 48 h | Potency, µM (highest dose often 46.1 µM), most hits filed as activators | 350,000 tested, 2.9% active | AID 624296; also: nearly all actives have a fitted effect of over 50% in size
# KB-3-1 cytotox – KB-3-1 parental cell cytotoxicity | KB-3-1 viability, CellTiter-Glo ATP luminescence, 72 h | Potency, µM (titrated, usually from 46.1 µM), most hits filed as cytotoxic | 400,000 tested, 1.4% active; also: nearly all actives have a fitted effect of over 60% in size
#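 Parental KB-3-1 viability, qHTS format: 72 h compound exposure, 37 °C; CellTiter-Glo; media-only wells and DMSO plates as controls; concentration-effect fits on corrected data.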
# SW480 rereplic – DNA re-replication induction in SW480 cells; Potency, µM (series often up to 46.1 µM), usual class: activators; 340,000 tested, 1.8% active; SW480 DNA re-replication, Hoechst DNA content imaging, 48 h; also: nearly all actives have a fitted effect of over 55% in size
#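 Readout is total intensity of Hoechst-stained nuclei, excited at 405 nm and collected at 500-530 nm. Compound treatment lasted 48 hr at 37 C in 5% CO2 before staining.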
# ELG1 repair inh – inhibitors of ELG1-dependent DNA repair in HEK293T cells; 330,000 tested, 2.3% active; Potency, µM (titrated, usually from 46.1 µM), usual class: inhibitors; HEK293T ELG1-luciferase reporter, luminescence, 16 h; DNA damage induced by 5-fluorouridine; AID 504467; also: nearly all actives have a fitted effect of over 55% in size
#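 Overnight (16 hr) co-exposure of 2,000 cells/well to 5-fluorouridine and compound at 37 °C preceded detection. Luciferase was quantified via ONE-Glo luminescence; loss of signal denotes inhibition.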
# A number is an active result; n = inactive; u = inconclusive; x = no result given; ! = a repeat was not active; [ ] = remark or other dose. Calls follow the shape of the dose curve; as a rule, active = well fitted curve in the direction sought with a large enough effect; inconclusive = small, poorly fitted or top-dose-only effect, or another doubt; inactive = no such curve, though single readings can be large; an effect the other way counts as inactive or inconclusive.
SMILES,KB-V1 cytotox,MCF10A rerep,KB-3-1 cytotox,SW480 rereplic,ELG1 repair inh
CCC(=O)c1ccc(OCC(=O)OCC(=O)Nc2cccc(S(=O)(=O)N3CCOCC3)c2)cc1,n,n,n,n,x
COc1ccc(S[C@@H](CCN2CC[C@H](C)CCC2=O)c2ccccc2)cc1,u,18µM,n,n,n
CCN(CC)S(=O)(=O)c1cc(NC(=O)C(=O)c2c(-c3ccccc3)cc3ccccn23)ccc1C,n,n,n,n,16.4µM
CCC(=NCCc1c(C)[nH]c2ccccc12)C1=C(O)CC(c2ccccc2)CC1=O (centres undefined),3.7µM,4.1µM,4.6µM,10µM,8.2µM
CCn1c(N2CCN(CC(=O)c3c(C)n(C)c4ccccc34)CC2)nc2c1c(=O)[nH]c(=O)n2C,n,n,n,u,u
CCCn1nc(NC(=O)c2cccc(Cl)c2)c2cc3cccc(C)c3nc21,u,x,n,x,x
COc1ccccc1CNC(=O)c1ccc2nc(-c3ccccc3)c(-c3ccccc3)nc2c1,n,x,n,x,x
CCOC(=O)c1c(C)[nH]c(C(=O)COC(=O)CCSc2ccccc2)c1C,1.6µM,n,u,n,u
Nc1nc(NCc2ccco2)nc(Nc2ccccc2)c1[N+](=O)[O-],u,n,n,n,n
CCOc1ccc(NC(=S)NC(=O)/C=C/c2ccc(OC)c(OC)c2)c([N+](=O)[O-])c1,u,n,n,n,u
CCOc1ccc(N2CC(C(=O)NCc3ccc4c(c3)OCO4)CC2=O)cc1 (centres undefined),n,u,n,n,n
CCOC(=O)c1cnc(-n2nc(C)cc2C)nc1Nc1ccccc1OC,x,x,x,x,n
COc1cccc(NC(=O)Nc2nc(-c3ccc(OC)c(OC)c3)cs2)c1,u,21µM,18µM,n,4.1µM
COc1ccccc1N(CC(=O)NCCSCc1ccc(C)cc1)S(=O)(=O)c1ccccc1,u,n,u,n,16µM
CC(C)(c1ccccc1)c1ccc(OCC(O)CNC2CCN(Cc3ccccc3)CC2)cc1 (centres undefined),18.4µM,u,u,n,n
Cc1ccccc1C(=O)NNC(=O)C(=O)N1CCCCC1,n,n,n,n,n
CCCOc1ccc2cc(C(=O)NCc3ccccc3)c(=O)oc2c1,n,23µM,n,n,n
COc1cc(OC)c2c(-c3cccc(-c4sccc4C(C)=O)c3)cc(=O)oc2c1,2.6µM,0.65µM,2.9µM,6.5µM,u
CCOC(=O)c1c(C)nsc1NC(=O)C1(C)CCN1C(=O)CC (centres undefined),n,x,n,x,x
CCOC(=O)Cn1nc(C)cc1NC(=O)c1ccncc1,n,n,n,n,n
CC(C)Nc1oc(Cc2cccc3ccccc23)nc1C#N,16µM,n,n,n,n
O=C(NC(Cc1c[nH]c2ccccc12)C(=O)Nc1ccc(F)c([N+](=O)[O-])c1)c1cccs1 (centres undefined),6.5µM,u,u,u,n
O=C(CNC(=O)Cn1cnc2sc3c(c2c1=O)CCCC3)NCc1ccccn1,n,n,n,n,n
O=C(NCC1CCCO1)C(=O)N/N=C/c1ccc(OCc2ccccc2Cl)cc1 (centres undefined),n,n,n,n,x
COc1ccccc1CNC(=O)C(=O)NCC1CCCN1S(=O)(=O)c1cc(C)ccc1C (centres undefined),n,x,n,x,x
SMILES,KB-V1 cytotox,MCF10A rerep,KB-3-1 cytotox,SW480 rereplic,ELG1 repair inh
N#CCc1c(C#N)c(N)nc(N2CCN(Cc3ccc4c(c3)OCO4)CC2)c1C#N,21µM,16µM,u,n,18µM
CCCCCCCCNC(=S)NCCN1CCCCC1,u,12µM,n,u,n
CN(C)c1ccc(/C=N/NC(=O)c2nnn(-c3nonc3N)c2CN(C)c2ccccc2)cc1,n,11.6µM,n,9.2µM,u
Cn1cccc1C(=O)NC(=O)COC(=O)c1ccc(S(C)(=O)=O)c([N+](=O)[O-])c1,u,5.8µM,u,16µM,u
COC(=O)c1cc(-c2c(-c3cc(OC)c(OC)c(OC)c3)noc2C)cc([N+](=O)[O-])c1,n,u,u,n,u
CCOc1ccc(CN2C(=O)c3ccccc3Sc3ccc(C(=O)NCCCN4CCOCC4)cc32)cc1,u,21µM,18µM!,u,n
O=c1c(-c2nnc(SCc3ccc(Cl)cc3Cl)o2)cccn1Cc1ccccc1,2.91µM,n,u,n,n
COc1ccc(OCc2ccc(-c3nc(C#N)c(NCc4ccc(F)cc4)o3)o2)cc1,n,x,n,x,x
CCCc1cc(C(=O)N2CCN(c3ccc(C(F)(F)F)cn3)CC2)sc1C,n,n,n,u,u
CC(C)(C)C(=O)OCOP(=O)(COCCn1cnc2c(N)ncnc21)OCOC(=O)C(C)(C)C,x,n,x,n,x
COc1ccc(-c2cc(C(=O)N3CCN(c4ccccc4OC)CC3)no2)cc1,n,u,n,n,u
COC(=O)Nc1ccc(S(=O)(=O)NNC(=O)c2c(O)c3ccccc3[nH]c2=O)cc1,n,20.6µM,n,u,n
OCCCNc1nc(-c2ccccc2)c2cc(Br)ccc2n1,u,4.6µM,u,u,n
O=C1CC(N2CCN(c3ccccc3)CC2)C(=O)N1c1cccc(Cl)c1 (centres undefined),n,n,n,n,n
CCOC(=O)c1c(C)[nH]c(C)c1S(=O)(=O)N(C)CC(=O)Nc1ccccc1,n,n,n,n,n
O=C(Nc1ccc(-c2nc3ccccc3o2)cc1)C1CCCO1 (centres undefined),10µM,n,u,n,u
O=C(Nc1nncs1)C(Sc1ccccc1)c1ccccc1 (centres undefined),20.6µM,n,n,n,n
CCCCn1c(N)c(N(CC(C)C)C(=O)c2cccc(S(=O)(=O)N3CCN(C)CC3)c2)c(=O)[nH]c1=O,n,n,n,n,u
COC(=O)c1ccccc1NC(=O)CSc1nc2ccccc2nc1Cc1ccccc1OC,u,x,n,x,x
COC1CCCN(C(=O)c2cccc(OC3CCN(S(C)(=O)=O)CC3)c2)C1 (centres undefined),n,n,n,n,n
Cc1ccc2nc(N(CCCN(C)C)C(=O)c3ccc(S(=O)(=O)N4CCc5ccccc5C4)cc3)sc2c1,20.6µM,5.17µM,u,u,n
Cc1ccc(S(=O)(=O)N2CCC(c3ccncc3)CC2)c(C)c1,n,x,20.6µM,x,x
O=C(CN1CCCCCCC1)NC(=O)NC1CCCCC1,u,16µM,u,n,u
CN(C)CCOC(=O)CCCCCCCCC(=O)OCCN(C)C,n,n,n,3.66µM,n
CC(NC(=O)c1cccc(S(=O)(=O)N2CCN(C)CC2)c1)c1ccc(Cl)cc1Cl (centres undefined),u,u,n,n,n
CCOc1ccccc1NC(=O)C(=O)CC(=O)c1ccc(OC)cc1,16µM,n,n,n,u
CSc1nc2nc3c(cn2n1)C(=O)CC(c1ccccc1)C3 (centres undefined),13µM,n,n,n,n
CCOC(=O)Nc1cc(OC)cc2ccc(C)nc12,n,x,u,x,x
CCC(C)N(C(=O)CSc1nc(-c2cccs2)nc2ccccc12)C1CCS(=O)(=O)C1 (centres undefined),1.5µM,u,n,u,x
COc1ccc(-n2c(=O)c3c(c4cc(OC)ccc4n3C)n(Cc3ccc(F)cc3Cl)c2=O)cc1,n,x,n,x,x
